Source: PubChem BioAssay (NCATS)
Records with an inconclusive call do not appear. Where a call stands in place of a potency, no number is given. Activity calls are given as the source filed them. Calls come from the whole dose curve; as a rule, active = well fitted inhibition curve with a large enough effect; inconclusive = small, poorly fitted or top-dose-only effect; inactive = flat fitted curve, though single readings scatter.

System: UISO
Assay: qHTS assay to identify novel small-molecules to repurpose for Merkel cell carcinoma treatment (AID 1296009); note: nearly all actives have a fitted effect of over 60% in size
Conditions: MCC and control cell lines, CellTiter-Glo viability, 72 h; series mostly up to 46 µM
Method in brief: (§1)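 CellTiter-Glo luminescence after 72 hr compound exposure at 37 degree celsius gave cell viability. Libraries NPC and MIPE were run as 8- and 11-point dose responses; RLUs normalized to DMSO (negative) and no-cell (cytotoxicity) controls.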

| SMILES | Potency |
| --- | --- |
| C1CN2CCC1CC2 | inactive |
| CCC1(CC)C(=O)NC(=O)NC1=O | inactive |
| CC(C)(C)OC(=O)c1ncn2c1[C@@H]1CCCN1C(=O)c1c(Br)cccc1-2 | inactive |
| CN1C(=O)CN=C(c2ccccc2)c2cc([N+](=O)[O-])ccc21 | inactive |
| CCOC(=O)C(c1c(O)c2ccccc2oc1=O)c1c(O)c2ccccc2oc1=O | inactive |
| CNC(C)Cc1ccccc1OC (stereo not drawn) | inactive |
| ClCc1cccc(Cl)c1 | inactive |
| CC(CC(C(N)=O)(c1ccccc1)c1ccccc1)N(C)C (stereo not drawn) | inactive |
| CC1Sc2c(C(=O)O)c(=O)c3cc(F)c(N4CCNCC4)cc3n21 (stereo not drawn) | inactive |
| O=C(CBr)Nc1ccc(Cl)cc1C(=O)c1ccccc1F | inactive |
| COP(=O)(OC)C(O)C(Cl)(Cl)Cl (stereo not drawn) | inactive |
| C[C@H]1CNCCc2ccc(Cl)cc21 | inactive |
| COc1cc(N)c(Cl)cc1C(=O)NC1CN2CCC1CC2 (stereo not drawn) | inactive |
| COC(=O)C1=CCCN(C)C1 | inactive |
| C[C@@H]1CN(C2CCC(C#N)(c3ccc(F)cc3)CC2)CC[C@]1(C(=O)O)c1ccccc1 (stereo partly drawn) | inactive |
| CCOC(=O)NC(O)C(Cl)(Cl)Cl (stereo not drawn) | inactive |
| OC(O)C(Cl)(Cl)Cl | inactive |
| ClCCCN1CCN(c2cccc(Cl)c2)CC1 | inactive |
| C#C[C@]1(O)C=C[C@H]2[C@@H]3CCC4=CC(=O)CC[C@@H]4[C@H]3CC[C@@]21CC | inactive |
| O=c1[nH]c2cc(Cl)ccc2n1C1CCNCC1 | inactive |

| SMILES | Potency |
| --- | --- |
| O=C(O)Cc1ccccc1 | inactive |
| CC(C)(O)C(Cl)(Cl)Cl | inactive |
| C[N+]1(CCC(C(N)=O)(c2ccccc2)c2ccccc2)CCCCC1 | inactive |
| CCc1ccc(C2CCNCC2)cc1 | inactive |
| C[C@]12CC[C@H]3[C@@H](CCC4=CC(=O)CC[C@@H]43)[C@@H]1CC[C@@H]2O | inactive |
| Cc1ccc(N=CN(C)C=Nc2ccc(C)cc2C)c(C)c1 | inactive |
| COP(=O)(OC)OC=C(Cl)Cl | inactive |
| CCN1CCCC1CNC(=O)C(O)(c1ccccc1)c1ccccc1 (stereo not drawn) | inactive |
| CN(C)C(=O)Oc1cc(OC(=O)N(C)C)cc(C(O)CNC(C)(C)C)c1 (stereo not drawn) | inactive |
| O=C1CN2CCOC2(c2ccccc2Cl)c2cc(Cl)ccc2N1 (stereo not drawn) | inactive |
| COP(=S)(OC)Oc1ccc(Sc2ccc(OP(=S)(OC)OC)cc2)cc1 | inactive |
| O=C(O)c1nn(Cc2ccc(Cl)cc2Cl)c2ccccc12 | inactive |
| COCC(=O)N(c1c(C)cccc1C)C(C)C(=O)OC (stereo not drawn) | inactive |
| NC(=O)OCCCc1ccccc1 | inactive |
| CCN(CC)CCOC(=O)C(C)(c1ccccc1)c1ccccc1 | inactive |
| CCOP(=S)(OCC)O/N=C(\C#N)c1ccccc1 | inactive |
| O=C(CCCCl)c1ccc(F)cc1 | inactive |
| C[N+]1(C)[C@@H]2CC[C@H]1CC(OC(=O)C(CO)c1ccccc1)C2 (stereo partly drawn) | inactive |
| CC1=C2[C@H]3OC(=O)[C@@H](C)[C@@H]3CC[C@@]2(C)C=CC1=O | inactive |
| Sc1ccccc1Cl | inactive |

System: WaGa
Assay: as above
Conditions: MCC and control cell lines, CellTiter-Glo viability, 72 h; series mostly up to 46 µM
Method in brief: as §1

| SMILES | Potency |
| --- | --- |
| C1CN2CCC1CC2 | inactive |
| CCC1(CC)C(=O)NC(=O)NC1=O | inactive |
| CC(C)(C)OC(=O)c1ncn2c1[C@@H]1CCCN1C(=O)c1c(Br)cccc1-2 | inactive |
| CN1C(=O)CN=C(c2ccccc2)c2cc([N+](=O)[O-])ccc21 | inactive |
| CCOC(=O)C(c1c(O)c2ccccc2oc1=O)c1c(O)c2ccccc2oc1=O | inactive |
| CNC(C)Cc1ccccc1OC (stereo not drawn) | inactive |
| ClCc1cccc(Cl)c1 | inactive |
| CC(CC(C(N)=O)(c1ccccc1)c1ccccc1)N(C)C (stereo not drawn) | inactive |
| O=C(CBr)Nc1ccc(Cl)cc1C(=O)c1ccccc1F | inactive |
| COP(=O)(OC)C(O)C(Cl)(Cl)Cl (stereo not drawn) | inactive |
| C[C@H]1CNCCc2ccc(Cl)cc21 | inactive |
| COc1cc(N)c(Cl)cc1C(=O)NC1CN2CCC1CC2 (stereo not drawn) | inactive |
| COC(=O)C1=CCCN(C)C1 | inactive |
| C[C@@H]1CN(C2CCC(C#N)(c3ccc(F)cc3)CC2)CC[C@]1(C(=O)O)c1ccccc1 (stereo partly drawn) | inactive |
| CCOC(=O)NC(O)C(Cl)(Cl)Cl (stereo not drawn) | inactive |
| OC(O)C(Cl)(Cl)Cl | inactive |
| C#C[C@]1(O)C=C[C@H]2[C@@H]3CCC4=CC(=O)CC[C@@H]4[C@H]3CC[C@@]21CC | inactive |
| O=c1[nH]c2cc(Cl)ccc2n1C1CCNCC1 | inactive |
| O=C(O)Cc1ccccc1 | inactive |

| SMILES | Potency |
| --- | --- |
| CC(C)(O)C(Cl)(Cl)Cl | inactive |
| C[N+]1(CCC(C(N)=O)(c2ccccc2)c2ccccc2)CCCCC1 | inactive |
| CCc1ccc(C2CCNCC2)cc1 | inactive |
| C[C@]12CC[C@H]3[C@@H](CCC4=CC(=O)CC[C@@H]43)[C@@H]1CC[C@@H]2O | inactive |
| Cc1ccc(N=CN(C)C=Nc2ccc(C)cc2C)c(C)c1 | inactive |
| COP(=O)(OC)OC=C(Cl)Cl | inactive |
| CCN1CCCC1CNC(=O)C(O)(c1ccccc1)c1ccccc1 (stereo not drawn) | inactive |
| CN(C)C(=O)Oc1cc(OC(=O)N(C)C)cc(C(O)CNC(C)(C)C)c1 (stereo not drawn) | inactive |
| O=C1CN2CCOC2(c2ccccc2Cl)c2cc(Cl)ccc2N1 (stereo not drawn) | inactive |
| COP(=S)(OC)Oc1ccc(Sc2ccc(OP(=S)(OC)OC)cc2)cc1 | inactive |
| O=C(O)c1nn(Cc2ccc(Cl)cc2Cl)c2ccccc12 | inactive |
| COCC(=O)N(c1c(C)cccc1C)C(C)C(=O)OC (stereo not drawn) | inactive |
| NC(=O)OCCCc1ccccc1 | inactive |
| CCN(CC)CCOC(=O)C(C)(c1ccccc1)c1ccccc1 | inactive |
| CCOP(=S)(OCC)O/N=C(\C#N)c1ccccc1 | inactive |
| O=C(CCCCl)c1ccc(F)cc1 | inactive |
| C[N+]1(C)[C@@H]2CC[C@H]1CC(OC(=O)C(CO)c1ccccc1)C2 (stereo partly drawn) | inactive |
| CC1=C2[C@H]3OC(=O)[C@@H](C)[C@@H]3CC[C@@]2(C)C=CC1=O | inactive |
| Sc1ccccc1Cl | inactive |
